Measurements taken from the supplement of paper PMC10849652.
The full data set covers some 7,900 targets. This sample favours those with a hit. About 0.6% of all pairs of compound and target were hits.

Key:
Assay in all cases: log2 fold change, soluble protein after heating vs DMSO (PISA); higher = thermal stabilisation; K562 cells, 10 uM, 30 min; active = over 0.2 and 3.5 SD of the protein, either way, in both replicates (recomputed)
[1] = compound: Cc1ccc(NC(=O)c2ccc(CN3CC[C@H](N(C)C)C3)c(C(F)(F)F)c2)cc1Nc1nccc(-c2cncnc2)n1 [bafetinib]
How it was run: (§1)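 Soluble protein was quantified by TMTpro 16plex LC-MS/MS after channel sums were equalised. It was obtained as the supernatant after 21,000xg for 90 min from pooled aliquots of K562 cells (2×10^6 cells/mL, 10 μM compound, 30 min) heated for 3 min across 48°C-58°C and extracted in PBS with 0.5% NP-40 at 4°C. Thermal stability values are relative to control samples and come from duplicates. They are given as log2 fold changes.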

[2] = compound: Cc1cccc(CC(=O)N2CCc3c2ccc(-c2cn(C)c4ncnc(N)c24)c3F)n1
How it was run: as §1

[3] = compound: Cc1cn(-c2cc(NC(=O)c3ccc(C)c(Nc4nccc(-c5cccnc5)n4)c3)cc(C(F)(F)F)c2)cn1 [nilotinib]
How it was run: as §1

[4] = compound: Cc1nc(Nc2n[nH]c3c2CN(C(=O)N[C@H](CN(C)C)c2ccccc2)C3(C)C)c2sccc2n1
How it was run: as §1

[5] = compound: Cc1nc(Nc2ncc(C(=O)Nc3c(C)cccc3Cl)s2)cc(N2CCN(CCO)CC2)n1 [dasatinib]
How it was run: as §1

[6] = compound: Cc1ncc(-c2ccnc(Nc3ccc(S(C)(=O)=O)cc3)n2)n1C(C)C
How it was run: as §1

[7] = compound: Cn1cc(-c2ccc3c(c2)CCN3C(=O)Cc2cccc(C(F)(F)F)c2)c2c(N)ncnc21
How it was run: as §1

[8] = compound: Cn1cc(-c2ccc3nnc(C(F)(F)c4ccc5ncccc5c4)n3n2)cn1
How it was run: as §1

[9] = compound: Cn1cncc1[C@@](N)(c1ccc(Cl)cc1)c1ccc2c(c1)c(-c1cccc(Cl)c1)cc(=O)n2C [tipifarnib]
How it was run: as §1

[10] = compound: FC(F)(F)c1ccc(/C=C/c2nc(COc3ccc(CCCCn4ccnn4)cc3)co2)cc1 [mubritinib]
How it was run: as §1

[11] = compound: NC(=O)Nc1cc(-c2cccc(F)c2)sc1C(=O)N[C@H]1CCCNC1
How it was run: as §1

[12] = compound: NC(=O)c1cnc(N[C@@H]2CCCC[C@@H]2N)nc1Nc1cccc(-n2nccn2)c1
How it was run: as §1

[13] = compound: NC1(c2ccc(-c3nc4ccn5c(=O)[nH]nc5c4cc3-c3ccccc3)cc2)CCC1
How it was run: as §1

[14] = compound: NCC(=O)Nc1ccc(-n2nc(C(F)(F)F)cc2-c2ccc3c(ccc4ccccc43)c2)cc1
How it was run: as §1

[15] = compound: Nc1ccccc1NC(=O)c1ccc(CNC(=O)OCc2cccnc2)cc1 [entinostat]
How it was run: as §1

[16] = compound: O=C(CCCCCCC(=O)Nc1ccccc1)NO [vorinostat]
How it was run: as §1

[17] = compound: O=C(CCCCCCNC(=O)c1cnc(N(c2ccccc2)c2ccccc2Cl)nc1)NO [citarinostat]
How it was run: as §1

[18] = compound: O=C(O)c1ccc2c(c1)nc(Nc1cccc(Cl)c1)c1ccncc12 [silmitasertib]
How it was run: as §1

[19] = compound: O=C1NC(=O)C(c2cnc3ccccn23)=C1c1cn2c3c(cc(F)cc13)CN(C(=O)N1CCCCC1)CC2
How it was run: as §1

[20] = compound: c1cc(OCCN2CCCCC2)cc(-c2n[nH]c3ccc(-c4nnc[nH]4)cc23)c1
How it was run: as §1

Measured: log2 fold change

RAP1GDS1 isoform 5 (UniProt P52306)
Chain of UniProt P52306 (P52306 whole entry, looked up): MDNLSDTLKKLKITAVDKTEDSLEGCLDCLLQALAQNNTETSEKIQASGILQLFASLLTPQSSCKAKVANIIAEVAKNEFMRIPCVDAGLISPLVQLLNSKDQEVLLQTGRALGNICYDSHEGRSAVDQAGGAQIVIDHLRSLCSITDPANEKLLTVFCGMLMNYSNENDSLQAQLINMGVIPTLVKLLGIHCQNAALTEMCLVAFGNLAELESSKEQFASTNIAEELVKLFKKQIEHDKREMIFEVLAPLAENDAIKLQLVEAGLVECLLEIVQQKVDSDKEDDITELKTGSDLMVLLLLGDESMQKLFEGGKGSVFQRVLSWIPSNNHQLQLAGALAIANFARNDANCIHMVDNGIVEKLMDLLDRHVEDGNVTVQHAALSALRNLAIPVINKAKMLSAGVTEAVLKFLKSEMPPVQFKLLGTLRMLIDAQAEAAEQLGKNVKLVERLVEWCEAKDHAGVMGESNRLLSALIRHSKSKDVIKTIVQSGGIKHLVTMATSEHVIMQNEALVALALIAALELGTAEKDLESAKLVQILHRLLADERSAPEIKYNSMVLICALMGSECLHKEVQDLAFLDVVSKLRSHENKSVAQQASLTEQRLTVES
inactive: [1] 0.097 | [2] 0.07 | [3] -0.077 | [4] -0.105 | [5] -0.083 | [6] 0.042 | [7] -0.005 | [8] 0.03 | [9] -0.041 | [10] 0.026 | [11] -0.059 | [12] -0.069 | [13] -0.181 | [14] -0.117 | [15] 0.027 | [16] 0.119 | [17] 0.2 | [18] 0.087 | [19] -0.049 | [20] -0.002

SCAF8 isoform 2 (UniProt Q9UPN6)
Chain of UniProt Q9UPN6 (Q9UPN6 whole entry, looked up): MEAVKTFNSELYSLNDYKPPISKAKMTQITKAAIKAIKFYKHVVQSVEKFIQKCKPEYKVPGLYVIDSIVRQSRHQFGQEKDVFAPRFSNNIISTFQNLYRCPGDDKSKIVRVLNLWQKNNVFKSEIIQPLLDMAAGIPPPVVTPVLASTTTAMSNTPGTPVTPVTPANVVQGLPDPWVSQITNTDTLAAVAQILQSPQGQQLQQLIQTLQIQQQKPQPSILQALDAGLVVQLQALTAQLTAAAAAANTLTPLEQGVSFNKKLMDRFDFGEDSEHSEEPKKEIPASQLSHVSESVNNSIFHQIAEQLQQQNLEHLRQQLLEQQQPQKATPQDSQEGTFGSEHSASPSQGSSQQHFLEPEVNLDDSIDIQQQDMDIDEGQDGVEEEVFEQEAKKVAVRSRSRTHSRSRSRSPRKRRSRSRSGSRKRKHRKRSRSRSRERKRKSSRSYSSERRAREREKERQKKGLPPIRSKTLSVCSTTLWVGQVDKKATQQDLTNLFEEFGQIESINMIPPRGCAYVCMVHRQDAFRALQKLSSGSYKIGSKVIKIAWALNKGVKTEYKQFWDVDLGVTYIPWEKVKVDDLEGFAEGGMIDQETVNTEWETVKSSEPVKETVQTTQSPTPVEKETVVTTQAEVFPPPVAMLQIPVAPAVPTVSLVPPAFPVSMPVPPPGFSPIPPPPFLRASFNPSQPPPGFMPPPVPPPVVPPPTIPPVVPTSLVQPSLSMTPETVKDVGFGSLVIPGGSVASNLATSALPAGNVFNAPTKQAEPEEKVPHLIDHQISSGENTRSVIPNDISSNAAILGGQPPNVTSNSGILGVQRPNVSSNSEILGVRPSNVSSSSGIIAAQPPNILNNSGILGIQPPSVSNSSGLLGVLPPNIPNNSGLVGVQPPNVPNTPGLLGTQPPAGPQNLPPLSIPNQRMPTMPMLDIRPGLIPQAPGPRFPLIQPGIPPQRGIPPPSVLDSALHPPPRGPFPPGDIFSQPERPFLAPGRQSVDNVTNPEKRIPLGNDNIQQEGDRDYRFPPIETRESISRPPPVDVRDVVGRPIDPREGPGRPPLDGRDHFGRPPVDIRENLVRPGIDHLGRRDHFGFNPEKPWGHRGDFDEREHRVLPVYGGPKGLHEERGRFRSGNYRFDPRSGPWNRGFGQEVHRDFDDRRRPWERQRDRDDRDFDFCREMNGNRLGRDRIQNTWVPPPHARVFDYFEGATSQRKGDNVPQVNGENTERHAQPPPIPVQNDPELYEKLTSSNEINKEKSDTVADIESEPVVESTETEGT
inactive: [1] -0.024 | [2] 0.019 | [3] -0.032 | [4] -0.208 | [5] -0.212 | [6] 0.069 | [7] 0.064 | [8] 0.008 | [9] -0.027 | [10] 0.023 | [11] -0.062 | [12] -0.028 | [13] -0.086 | [14] -0.044 | [15] 0.053 | [16] 0.166 | [17] 0.058 | [18] -0.003 | [19] -0.098 | [20] -0.093

ROR2 (UniProt Q01974)
Chain of UniProt Q01974 (Q01974 whole entry, looked up): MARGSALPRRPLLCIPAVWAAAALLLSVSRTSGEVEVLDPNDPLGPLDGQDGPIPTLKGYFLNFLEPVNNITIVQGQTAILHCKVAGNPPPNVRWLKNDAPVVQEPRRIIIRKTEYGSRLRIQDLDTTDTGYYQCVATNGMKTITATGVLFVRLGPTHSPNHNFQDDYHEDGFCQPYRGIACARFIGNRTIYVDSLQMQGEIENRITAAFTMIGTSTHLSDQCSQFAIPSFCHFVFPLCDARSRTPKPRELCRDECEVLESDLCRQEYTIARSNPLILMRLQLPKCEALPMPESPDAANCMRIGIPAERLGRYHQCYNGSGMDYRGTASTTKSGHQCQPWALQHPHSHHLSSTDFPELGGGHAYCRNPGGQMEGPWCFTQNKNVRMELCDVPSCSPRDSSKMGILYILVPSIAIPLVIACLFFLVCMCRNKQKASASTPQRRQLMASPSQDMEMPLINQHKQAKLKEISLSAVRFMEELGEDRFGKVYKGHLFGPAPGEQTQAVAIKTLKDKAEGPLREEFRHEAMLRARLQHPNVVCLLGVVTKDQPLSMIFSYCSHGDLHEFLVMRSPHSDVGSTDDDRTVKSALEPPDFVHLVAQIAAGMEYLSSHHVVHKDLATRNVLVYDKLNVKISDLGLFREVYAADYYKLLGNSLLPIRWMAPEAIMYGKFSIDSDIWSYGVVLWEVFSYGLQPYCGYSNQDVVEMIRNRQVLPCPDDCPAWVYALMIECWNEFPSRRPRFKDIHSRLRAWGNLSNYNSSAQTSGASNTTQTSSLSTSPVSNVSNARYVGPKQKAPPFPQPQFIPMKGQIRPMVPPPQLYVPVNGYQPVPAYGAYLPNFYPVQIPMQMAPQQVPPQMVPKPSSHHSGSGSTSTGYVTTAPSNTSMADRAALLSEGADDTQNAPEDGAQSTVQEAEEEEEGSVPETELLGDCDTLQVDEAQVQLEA
inactive: [1] 0.024 | [2] 0.052 | [3] 0.009 | [4] -0.105 | [5] -0.124 | [6] 0.063 | [7] 0.043 | [8] -0.041 | [9] 0.03 | [10] 0.029 | [11] -0.007 | [12] -0.01 | [13] -0.03 | [14] -0.04 | [15] 0.004 | [16] 0.003 | [17] 0.078 | [18] -0.027 | [19] 0.012 | [20] -0.151

SASH1 (UniProt O94885)
Chain of UniProt O94885 (O94885 whole entry, looked up): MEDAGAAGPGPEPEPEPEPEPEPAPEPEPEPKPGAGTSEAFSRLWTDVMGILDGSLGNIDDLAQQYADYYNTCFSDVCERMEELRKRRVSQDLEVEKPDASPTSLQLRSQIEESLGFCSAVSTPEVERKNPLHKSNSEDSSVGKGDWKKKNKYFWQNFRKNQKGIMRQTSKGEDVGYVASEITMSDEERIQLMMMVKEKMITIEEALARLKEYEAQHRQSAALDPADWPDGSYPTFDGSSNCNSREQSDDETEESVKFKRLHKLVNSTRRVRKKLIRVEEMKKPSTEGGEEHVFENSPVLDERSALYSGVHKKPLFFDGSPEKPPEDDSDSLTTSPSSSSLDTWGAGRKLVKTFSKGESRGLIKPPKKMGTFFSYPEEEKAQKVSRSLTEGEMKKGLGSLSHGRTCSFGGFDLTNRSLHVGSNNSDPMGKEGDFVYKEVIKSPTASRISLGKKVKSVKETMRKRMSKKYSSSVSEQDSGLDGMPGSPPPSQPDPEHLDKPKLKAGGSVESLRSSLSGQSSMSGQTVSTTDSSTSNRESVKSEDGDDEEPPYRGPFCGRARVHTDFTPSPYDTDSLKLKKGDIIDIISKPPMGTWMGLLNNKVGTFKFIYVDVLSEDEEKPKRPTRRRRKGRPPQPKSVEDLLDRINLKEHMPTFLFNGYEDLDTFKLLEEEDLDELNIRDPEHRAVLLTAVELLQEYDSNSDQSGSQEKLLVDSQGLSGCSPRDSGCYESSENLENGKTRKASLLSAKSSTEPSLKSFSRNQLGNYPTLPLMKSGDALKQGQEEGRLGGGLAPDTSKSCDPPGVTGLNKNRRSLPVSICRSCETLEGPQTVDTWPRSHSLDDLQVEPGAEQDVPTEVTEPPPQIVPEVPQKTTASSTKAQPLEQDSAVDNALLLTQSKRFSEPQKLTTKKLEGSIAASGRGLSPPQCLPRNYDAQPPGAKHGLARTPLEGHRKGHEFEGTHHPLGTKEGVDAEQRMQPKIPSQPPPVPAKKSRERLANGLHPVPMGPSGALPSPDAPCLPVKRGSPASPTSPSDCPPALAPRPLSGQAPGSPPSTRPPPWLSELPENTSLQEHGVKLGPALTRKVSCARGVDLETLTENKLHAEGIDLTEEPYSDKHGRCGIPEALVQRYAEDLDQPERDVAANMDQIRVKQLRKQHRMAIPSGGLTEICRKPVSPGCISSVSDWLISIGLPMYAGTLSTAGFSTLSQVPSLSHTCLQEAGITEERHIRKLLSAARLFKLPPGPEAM
inactive: [1] -0.052 | [2] -0.006 | [3] -0.079 | [4] -0.071 | [5] -0.046 | [6] 0.034 | [7] 0.011 | [8] 0.073 | [9] 0.025 | [10] 0.032 | [11] -0.08 | [12] -0.06 | [13] -0.053 | [14] -0.147 | [15] 0.035 | [16] 0.077 | [17] 0.167 | [18] 0.033 | [19] 0.008 | [20] -0.218
